A number with no mark means an inactive call.
tested on: HCC1569; test: H1.0 immunofluorescence intensity relative to DMSO (% of DMSO); higher = stronger H1.0 induction, active = 140 or more; conditions: concentration: 10 µM; 24 h
Summary of the method: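 HCC1569 and TDF cells were seeded at 800 per well in 384-well plates in RPMI with 10% FBS and treated with compounds at 10 µM for 24 h at 37 °C, in triplicate. After fixation in 3.7% formaldehyde, cells were stained with a rabbit anti-H1.0 antibody, an AlexaFluor 647 secondary and DAPI, and six fields per well were imaged at ×10. H1.0 nuclear intensity or cell number is given as percent of the plate control, using the median of replicates, with HCC1569 values smoothed for positional effects.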
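Note: TDF is a line of transformed human dermal fibroblasts of mesenchymal origin.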

Structure (SMILES)	H1.0 immunofluorescence intensity
CCN(CC)CCNC(=O)c1ccc(N)cc1.Cl [Procainamide hydrochloride]	99.1
CC1CC2C3CCC4=CC(=O)C=CC4(C)C3(F)C(O)CC2(C)C1(O)C(=O)CO (stereo not given) [Dexamethasone]	112
O=C(O)c1ccc2ccccc2c1O.OCc1cc(C(O)CNCCCCCCOCCCCc2ccccc2)ccc1O (stereo not given) [Salmeterol xinafoate]	121
N#Cc1cccc(-c2c[nH]c3ncnc(N4CCOCC4)c23)c1 [3-(4-morpholino-7H-pyrrolo[2,3-d]pyrimidin-5-yl)benzonitrile]	80.8
CC(O)C(CO)NC(=O)C1CSSCC(NC(=O)C(N)Cc2ccccc2)C(=O)NC(Cc2ccccc2)C(=O)NC(Cc2c[nH]c3ccccc23)C(=O)NC(CCCCN)C(=O)NC(C(C)O)C(=O)N1 (stereo not given) [Octreotide]	98.9
CC(=O)NCCc1c[nH]c2ccc(O)cc12 [N-Acetyl-5-hydroxytryptamine]	87.2
CCCCCCCCC=CCCCCCCCC(=O)NCCc1ccc(O)c(O)c1 [Oleoyl dopamine]	118
CN1C2CCC1CC(OC(c1ccccc1)c1ccccc1)C2.CS(=O)(=O)O (stereo not given) [Benztropine mesylate]	97.7
CCCCCCCCCCCCCCC(O)C(O)C(N)CO (stereo not given) [Phytosphingosine]	104
Cl.Cl.OCCN1CCN(CCCN2c3ccccc3Sc3ccc(C(F)(F)F)cc32)CC1 [Fluphenazine dihydrochloride]	133
CCCC(=O)Oc1ccc2[nH]c(C(=O)c3cc4ccccc4[nH]3)cc2c1 [PDGF Receptor Tyrosine Kinase Inhibitor II]	165 (active)
CN1CCN2c3ccccc3Cc3ccccc3C2C1.Cl (stereo not given) [Mianserin hydrochloride]	98.4
CC(=O)OC(C)C[N+](C)(C)C.[Cl-] (stereo not drawn) [Acetyl-beta-methylcholine chloride]	88.4
CCCCCCCCCCCCCC(=O)NC(C)C(O)c1ccccc1 [D-erythro MAPP]	94.7
CC(C)CC(NC(=O)C(Cc1ccccc1)NC(=O)c1cnccn1)B(O)O (stereo not given) [Bortezomib]	59.7
OB1OCc2cc(F)ccc21 [5-fluoro-2,1-benzoxaborol-1(3H)-ol]	98.5
CON=C(C(=O)NC1C(=O)N2C(C(=O)[O-])=C(C[N+]3(C)CCCC3)CSC12)c1csc(N)n1 (stereo not given) [Cefepime]	110
Cc1[nH]c2ccccc2c1CC(=O)N[C@@H](Cc1ccccc1)C(=O)N(C)c1ccccc1	119
COc1cc2oc(=O)ccc2cc1O [Isoscopoletine]	89.1
CC(O)C(=O)C1=Nc2c([nH]c(N)nc2=O)NC1 (stereo not given) [Sepiapterin]	99.1

Structure (SMILES)	H1.0 immunofluorescence intensity
CNC(=O)c1cc(Oc2ccc(NC(=O)Nc3ccc(Cl)c(C(F)(F)F)c3)cc2)ccn1 [Sorafenib]	68.6
CCc1nn(CCCN2CCN(c3cccc(Cl)c3)CC2)c(=O)n1CCOc1ccccc1 [Nefazodone]	110
NC(=O)C(=O)[O-].[Na+] [Sodium Oxamate]	93.5
COc1cccc2c1C(=O)c1c(O)c3c(c(O)c1C2=O)CC(O)(C(=O)CO)CC3OC1CC(N)C(O)C(C)O1.Cl (stereo not given) [Doxorubicin.HCl]	1430 (active)
O=C([O-])CCCc1ccccc1.[Na+] [Sodium Phenylbutyrate]	97.7
CCCCCCCCC=CCCCCCCCC(=O)OCC(CO)OC(C)=O (stereo not given) [1-Oleoyl-2-acetyl-glycerol]	106
O=C1CSc2ccccc2N1Cc1cccc(C(F)(F)F)c1 [4-[3-(trifluoromethyl)benzyl]-2H-1,4-benzothiazin-3(4H)-one]	105
Cl.N=c1ccn2c(n1)OC1C(O)C(CO)OC12 (stereo not given) [Ancitabine hydrochloride]	92
COc1cc2nccc(Oc3ccc(NC(=O)Nc4cc(C)on4)c(Cl)c3)c2cc1OC.O [VEGFR Tyrosine Kinase Inhibitor IV]	121
C=C1CCC2OC2(C)CCC2C1CC2(C)C (stereo not given) [Caryophylline]	91.3
CCCC(CCC)C(=O)[O-].[Na+] [Valproic acid sodium]	99.9
COc1ccccc1N1CCN(CCN2C(=O)CC3(CCCC3)CC2=O)CC1.Cl.Cl [BMY 7378 dihydrochloride]	89.9
O=C1c2c(O)cc(O)cc2OC(c2ccc(O)c(O)c2)C1O (racemic)	103
COc1cccc(C(=O)NCCN2CCN(c3ccc(Cl)cc3)CC2)c1	92.3
C[n+]1cccc(C(=O)O)c1.[Cl-]	92.9
COc1ccc(Cl)cc1C(=O)NCCc1ccc(S(=O)(=O)NC(=O)NC2CCCCC2)cc1 [Glibenclamide]	90.3
Cc1cccc(C)c1OCC(C)N.Cl (stereo not given) [Mexiletene hydrochloride]	94.3
Cc1ccc(NC2=CC(=O)c3sc(C)nc3C2=O)cc1 [Cdk4 Inhibitor III]	105
COc1ccc2nc(S(=O)Cc3ncc(C)c(OC)c3C)[nH]c2c1 (stereo not given) [Omeprazole]	111
NC1CONC1=O [L-Cycloserine]	84.8
